Sampled rows, rich in hits. Any-hit rate of the full collection: about 1.6%.
KCNQ2 block: KCNQ2 (rat) channel inhibition. O88943. CHO-K1 KCNQ2, FluxOR thallium flux, 20 min; stronger effect = lower value. B-score at 10 µM. 1.1% of 310,000 active. AID 2156;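 active = fluorescence ratio B-score at most minus 3 library SDs, with starting brightness B-score within 2 library SDs, cut at about -5.5 in these data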
KCNQ2 pot: KCNQ2 (rat) channel potentiation; O88943; CHO-K1 KCNQ2, FluxOR thallium flux fluorescence; stronger effect = higher value; 0.54% of 310,000 active; AID 2239; B-score at 10 µM;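 active = fluorescence ratio B-score at least 3 SD of library B-scores, with initial fluorescence B-score within 3 of them, cut at about 5.3 in these data; same plate scores as AID 2156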;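 note: B-score of peak minus minimum over baseline fluorescence ratio after K+ and Tl+ stimulus; positive B-score means potentiation of KCNQ2 with more thallium influx and brighter signal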
Kir21 confirm: confirmation of mouse Kir2.1 potassium channel inhibitors; shares compounds with KCNQ2 pot; Kir2.1-expressing cells, FluxOR thallium flux fluorescence; stronger effect = lower value; Tl flux remaining, % of negative control (stronger effect = lower value), % at 10 µM; 41% of 2,300 active;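 active = Primary-screen hit whose thallium flux fell at least 3 control SD below untreated wells in both duplicates, with normal baseline fluorescence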;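 note: 0% = blank wells without stimulus and 100% = stimulated no-compound controls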
HEK293 Tl flux: counter-screen for Kir2.1 inhibitors: effect in parental HEK293 cells | FluxOR signal as % of negative control (100 = no effect), % at 10 µM | shares compounds with KCNQ2 pot | AID 2105 | 19% of 2,300 active | FluxOR thallium flux fluorescence; 0% = unstimulated blank wells;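 active = dye signal at least 3 control SD above or below untreated wells in both duplicates, raw fluorescence within 3, either direction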;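 note: percent is based on the flux ratio of peak minus minimum fluorescence over baseline F0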
CHO-K1 ctr: alters thallium flux in parental CHO-K1 cells, KCNQ2 counter-screen; shares compounds with KCNQ2 pot; FluxOR thallium flux fluorescence; zero = vehicle mean+3SD, 100% = vehicle-minus-blank window; activity increase over 3SD of controls, % at 10 µM; 43% of 1,200 active; AID 2282;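 active = signal rise of at least 3 SD above the untreated control mean, in both duplicate wells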;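 note: counter screen of KCNQ2 potentiator hits so any rise reflects channel-independent effects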
KCNQ1 sel pot: human KCNQ1 counter-target activity of KCNQ2 potentiators | shares compounds with KCNQ2 pot | CHO KCNQ1 stable, FluxOR thallium flux fluorescence; beyond 3SD, as % of vehicle-control signal | activation over 3SD threshold, % at 10 µM | 28% of 1,200 active | AID 2283;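 active = fluorescence ratio rise of at least 3 SD of vehicle wells above their mean, in both replicate wells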;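 note: 0% = vehicle mean plus 3 SD and 100% = vehicle minus unstimulated blank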
Target sequence (P51787 whole entry, looked up): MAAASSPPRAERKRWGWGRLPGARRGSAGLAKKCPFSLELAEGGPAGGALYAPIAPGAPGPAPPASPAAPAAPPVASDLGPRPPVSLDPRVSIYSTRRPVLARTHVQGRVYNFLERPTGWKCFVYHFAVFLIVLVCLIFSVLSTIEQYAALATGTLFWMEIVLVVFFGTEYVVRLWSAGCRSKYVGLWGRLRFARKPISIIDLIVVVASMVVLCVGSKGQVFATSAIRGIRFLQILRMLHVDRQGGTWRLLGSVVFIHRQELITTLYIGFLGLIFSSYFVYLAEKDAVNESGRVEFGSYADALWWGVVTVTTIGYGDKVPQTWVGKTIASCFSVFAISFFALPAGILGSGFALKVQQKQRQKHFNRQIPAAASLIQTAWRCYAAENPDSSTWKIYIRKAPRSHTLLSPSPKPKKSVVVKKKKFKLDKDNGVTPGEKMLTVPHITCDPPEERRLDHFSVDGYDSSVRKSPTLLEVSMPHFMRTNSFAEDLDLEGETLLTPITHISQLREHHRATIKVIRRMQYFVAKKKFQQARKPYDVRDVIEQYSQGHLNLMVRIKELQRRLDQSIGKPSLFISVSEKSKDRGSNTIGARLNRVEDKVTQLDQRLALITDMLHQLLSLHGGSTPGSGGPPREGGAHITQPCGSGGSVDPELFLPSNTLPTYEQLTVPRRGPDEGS
KCNQ2 pot confirm: confirmation of rat KCNQ2 potassium channel potentiators; shares compounds with KCNQ2 pot; CHO-KCNQ2 cells, FluxOR thallium flux fluorescence; potentiation, less the hit threshold, % at 10 µM; 68% of 1,200 active;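 active = fluorescence ratio rising 3 SD or more over the vehicle control mean in both replicates, plus primary screen hit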;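 note: peak minus minimum thallium fluorescence divided by baseline after K/Tl stimulus; 0% = vehicle mean plus 3 SD and 100% = vehicle minus unstimulated blank difference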
Kir21 spec: selectivity of KCNQ2 potentiators: effect on mouse Kir2.1; 2% of 1,200 active; activity over 3SD threshold, % at 10 µM; shares compounds with KCNQ2 pot; HEK293 Kir2.1, FluxOR thallium flux fluorescence;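 active = fluorescence ratio rise of at least 3 SD above the vehicle-control mean, seen in both replicates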;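 note: 0% = vehicle mean plus 3 SD and 100% = vehicle minus no-stimulus blank window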
Active calls of the source: *; i = inactive; . = no result shown.

SMILES	KCNQ2 block	KCNQ2 pot	Kir21 confirm	HEK293 Tl flux	others
O=C1C(Cl)=C(N2CCCCC2)C(=O)C(Cl)=C1c1cnc(N2CCCCC2)s1	i	.	.	.
COc1ccc(OC)c(/C=N\NC(=O)c2cc3c(ccc4ccccc43)o2)c1	i	0.92	.	.
Cc1ccc(S(=O)(=O)Nc2cc(C(C)C)c(O)cc2C)cc1	i	.	34%*	71%*
CC(=O)Nc1ccc(S(=O)(=O)Nc2ccccc2N2CCOCC2)cc1Cl	i	.	.	.
COc1cc(C(=O)Nc2nc(OC)c(-c3ccccc3)c(OC)n2)cc(OC)c1OC	i	0.82	.	.
CCNC(=O)CSc1nnc(-c2cccc(S(=O)(=O)N(CC)CC)c2)n1CCc1ccccc1	i	.	.	.
CCCCCCCNC(=O)C1(CC2CC(c3ccc(Cl)cc3)=NO2)CCN(C(=O)c2cc(OCC)c(OCC)c(OCC)c2)CC1 (stereo not drawn)	i	.	.	.
Cc1cccc(NC(=O)CCCc2ccccc2)c1	i	.	.	.
O=C1[C@H]2[C@@H](c3ccc(Cl)cc3)N3C(=O)N(c4cccc(Cl)c4)C(=O)[C@@]3(Cc3ccccc3)[C@H]2C(=O)N1C1CCCCC1	i	.	.	.
O=C(COC(=O)c1ccccn1)Nc1cccnc1Cl	i	.	.	.
COc1ccc(CN(C(=O)c2ccco2)c2ccccc2)cc1	i	0.07	.	.
Cc1ccc2cc(C(c3nnnn3C3CCCC3)N3CCN(c4ccccc4)CC3)c(=O)[nH]c2c1 (stereo not drawn)	i	.	.	.
CCC(Sc1nc(C)cc(C)n1)C(=O)Nc1cc(C)on1 (stereo not drawn)	i	.	.	.
c1ccc(Cc2ccc(OCCCNC3CCCC3)cc2)cc1	i	0.67	44%*	i
CC1(C)Cc2nc(-c3ccccc3)nc(SCC(=O)N3CCOCC3)c2CO1	i	.	.	.
O=S(=O)(c1ccccc1)N1CCCc2ccccc21	i	.	64%*	i
CN(C)CCCOC(=O)c1sc2ccccc2c1Cl	i	.	29%*	i
COc1ccc(S(=O)(=O)NN(C)c2ncc(C(F)(F)F)cc2Cl)cc1	i	.	61%*	i
Clc1ccc(OCCCNCc2ccccc2)c(Br)c1	i	.	9.5%*	74%*
N=c1n(CCN2CCCCC2)c2ccccc2n1CC(O)c1ccc(Cl)c(Cl)c1 (stereo not drawn)	i	.	36%*	64%*
OC1(c2ccc(Br)cc2)CCN(Cc2cccc(Br)c2)CC1	i	.	20%*	i
CC1(C)CCc2cc(CN3CCN(c4ccccn4)CC3)ccc2O1	i	1.7	.	.
Cc1cc(Cl)ccc1NC(=O)CSc1nnc(-c2ccncc2)n1Cc1ccco1	i	1.6	.	.
CN(c1ccc(OCC(=O)Nc2nc3ccccc3s2)cc1)S(=O)(=O)c1ccccc1	i	.	.	.
COc1ccccc1Nc1nc(NCC2CCCO2)c2ccccc2n1 (stereo not drawn)	i	.	28%*	i
O=C(Oc1cccc(OC(=O)c2ccco2)c1)c1ccco1	i	0.44	51%*	i
Cc1sc(-n2c(C)ccc2C)c(C#N)c1C	i	.	.	.
O=C(Cc1ccccc1)NCc1ccc2c(c1)OCO2	i	2.6	.	.
COc1ccc(/C=N/NC(=O)c2nc(-c3ccccc3)cc(-c3ccccc3)n2)cc1OC	i	.	.	.
CCOC(=O)Nc1c(O)ccc2oc(C)c(-c3ccccc3)c12	i	3.3	28%*	i

Bioassay records (PubChem BioAssay)
